Screening data: PubChem BioAssay, National Center for Advancing Translational Sciences (NCATS)
Sampled rows, rich in hits. Any-hit rate of the full collection: about 18%.
KAT2A inh = inhibitors of human GCN5L2 histone acetyltransferase. Q92830. GCN5L2 HAT assay, ThioGlo1 CoA-SH fluorescence. Potency, µM (titrated, usually from 58.9 µM), for inactives: at the highest dose activity change, negative = inhibition, most hits filed as inhibitors. 0.21% of 390,000 active
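Titration-based screen in which CoA formation is detected via maleimide probe ThioGlo1 (50uM) turning fluorescent on thiol reaction; substrates H3(1-25) 75uM and acetyl-CoA 70uM, GCN5L2 20nM, 20 min incubation at room temperature.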
VDR inhibitor = inhibitors of human vitamin D receptor | Potency, µM, without a hit: max response, negative = inhibition, hits mostly inhibitors | VDR-SRC2-3 peptide fluorescence polarization, 2 h | P11473 | 0.93% of 400,000 active | AID 504847
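Fluorescence polarization assay measuring small-molecule disruption of VDR binding to the coregulator peptide SRC2-3. Compounds were pin-transferred (23 nl) into the reagent mix and incubated 2 h at room temperature before reading.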
TDP1 cell noCPT = qHTS for Inhibitors of human tyrosyl-DNA phosphodiesterase 1 (TDP1): qHTS in cells in absence of CPT | DT40 Tdp1-/- hTDP1 cells, no CPT, ATP luminescence, 48 h | 15% of 420,000 active | Potency, µM (top dose mostly 46.2 µM), for inactives: at the top dose activity change, negative = growth inhibition, actives largely listed as inhibitors; further: nearly all actives have a fitted effect of over 55% in size
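Chicken DT40 Tdp1-/- cells stably complemented with human TDP1 were seeded at 400 cells/well with DMSO in place of 20 nM camptothecin. After compound pinning, cells grew at least 48 hr at 37 °C; viability read by CellTiter-Glo luminescence.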
TDP1 cell CPT = growth inhibition of DT40 Tdp1-/-;hTDP1 cells with camptothecin (screen for TDP1 inhibitors) | chicken DT40 Tdp1-/-;hTDP1 cells + 20 nM CPT, ATP luminescence, 48 h | Potency, µM (series often up to 46.2 µM), without a hit: at the top dose activity change, negative = growth inhibition, usual class: inhibitors | 12% of 420,000 active | AID 686979; further: nearly all actives have a fitted effect of over 55% in size
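Cell growth measured by CellTiter-Glo luminescence after a minimum 48 h, 37 C compound exposure with 20 nM CPT in Tdp1-knockout DT40 cells stably expressing hTDP1, seeded 400/well; qHTS titration format.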
TDP1 inh = blocks human tyrosyl-DNA phosphodiesterase 1; Q9NUW8; recombinant TDP1, AlphaScreen DNA substrate cleavage; Potency, µM (top dose mostly 130 µM), without a hit: at the top dose activity change, negative = inhibition, actives largely listed as inhibitors; 0.28% of 350,000 active; further: nearly all actives have a fitted effect of over 40% in size
Target sequence (Q9NUW8 whole entry, looked up): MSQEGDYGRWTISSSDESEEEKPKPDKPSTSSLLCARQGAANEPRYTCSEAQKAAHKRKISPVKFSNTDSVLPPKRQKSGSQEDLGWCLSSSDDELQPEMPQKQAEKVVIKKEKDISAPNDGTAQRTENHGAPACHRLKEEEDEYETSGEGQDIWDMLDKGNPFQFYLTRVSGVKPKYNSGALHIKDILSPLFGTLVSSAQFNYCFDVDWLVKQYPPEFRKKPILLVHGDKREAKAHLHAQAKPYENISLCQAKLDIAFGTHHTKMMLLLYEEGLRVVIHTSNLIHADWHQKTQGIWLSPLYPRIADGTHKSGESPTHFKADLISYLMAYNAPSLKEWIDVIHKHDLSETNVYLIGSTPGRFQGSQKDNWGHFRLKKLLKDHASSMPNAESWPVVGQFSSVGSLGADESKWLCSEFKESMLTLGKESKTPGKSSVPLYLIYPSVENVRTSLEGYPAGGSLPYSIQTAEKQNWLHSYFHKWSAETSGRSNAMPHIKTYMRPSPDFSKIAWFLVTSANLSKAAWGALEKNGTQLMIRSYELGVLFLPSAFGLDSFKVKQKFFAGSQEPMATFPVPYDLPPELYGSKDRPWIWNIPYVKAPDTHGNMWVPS
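Signal: AlphaScreen proximity between streptavidin donor and anti-FITC acceptor beads on intact substrate. Reaction: Tdp1 1 nM, substrate 15 nM final, 5 min RT after 15 min compound preincubation.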
PLK1 PBD block = inhibitors of human PLK1 polo-box domain binding; Plk1 PBD binding of FITC phosphopeptide, fluorescence polarization; P53350; 2.8% of 360,000 active; Potency, µM, for the others: max response, negative = inhibition, hits mostly inhibitors; further: series mostly up to about 57 µM; nearly all actives have a fitted effect of over 65% in size
Active calls of the source: *; u = inconclusive; x = no result shown; ! = not confirmed by another sample; [ ] = dose if it differs, or a comment. The call rests on the fitted dose curve; in most records, active means well fitted curve in the direction sought with a large enough effect; inconclusive means small, poorly fitted or top-dose-only effect, or another doubt; inactive means no such curve, though single readings can be large; an effect the other way counts as inactive or inconclusive. On the % scale 0 is the no-effect control and ±100 the full control effect; potency means the concentration at half of the fitted maximal effect.

SMILES | KAT2A inh | VDR inhibitor | TDP1 cell noCPT | TDP1 cell CPT | TDP1 inh | PLK1 PBD block
COC(=O)c1ccc(-n2c(/C=C\c3cccc(Br)c3)nc3ccccc3c2=O)cc1 | -6% | 1% | 2.9µM* | 5.2µM* | 5% | x
CC(O)CNc1nc(N)[nH]c(=O)c1N=Nc1ccccc1 (centres undefined) | x | -5% | 3% | 19% | x | 0%
CCCCCCCCCCCCC(O)C(=O)O (centres undefined) | -21% | 0% | -6%[4.12 µM] | 15%[4.12 µM] | 9% | x
Cc1cccc(NC(=O)c2oc3ccccc3c2NC(=O)Cc2coc3ccc(C(C)C)cc23)c1 | 2% | 2% | u | u | 6% | x
COc1ccc(/C=C2/CCc3ccccc3C2=O)cc1CN1CCOCC1 | -3% | -5% | 16µM* | 23µM* | 3% | -10%
COc1ccc(S(=O)(=O)N(C(=O)C(C)C)c2ccc3oc(=O)sc3c2)cc1 | -6% | 79µM* | 16µM* | 10µM* | 7% | -23%
CC1CC(C)(C)NC(=S)O1 (centres undefined) | -4% | 11% | 7% | 17% | -1% | u
CC(C)Oc1cccc(C(=O)Nc2ccc(-c3nc4cc(Cl)cc(Cl)c4o3)cc2)c1 | 1% | -3% | -17% | -21% | -7%[12.3 µM] | x
CCOc1ccccc1NC(=O)C(OC(=O)c1ccc(NC(=O)CC#N)cc1)c1ccccc1 (centres undefined) | u | 30% | u | -26% | -3% | 2%
O=C(N/N=C/c1ccccn1)c1cc([N+](=O)[O-])cc([N+](=O)[O-])c1 | -5% | -14% | 21µM* | u | 11% | -5%
Cc1nc2ccccc2cc1C(=O)O | -11% | -2% | 4% | -1% | 5% | -2%
OCc1nc2ccccc2n1Cc1c(F)cccc1Cl | -1% | 5% | 15µM*! | u | 0% | -2%
c1csc(-c2nn3c(C4CCCCC4)nnc3s2)c1 | x | -17% | u | u | x | 0%
CCN1CCN(C(=O)Nc2ccccc2OC)CC1 | -10% | 5% | -14% | u | -12% | -13%
Cc1nnc(NC(=O)Nc2cccc(Cl)c2)s1 | -4% | 21% | 13µM* | u | 5% | -6%
COc1ccc(C(O)c2ncc(-c3ccccc3C)[nH]2)cc1 (centres undefined) | x | x | -18% | -10% | x | -3%
COc1ccc(Cn2c(O)c(C=Nc3ccccc3C(=O)O)c3ccccc3c2=O)cc1 | u | -10% | 10µM* | 15µM* | 10% | u
CN(/N=C/C=C/c1ccccc1)C1=NS(=O)(=O)c2ccccc21 | -8% | -5% | -7% | -30% | 5% | -8%
COc1ccc(CCNC(=S)N2CCC(C(=O)c3ccc(F)cc3)CC2)cc1OC | -4% | 4% | u | u | 8% | -13%
O=C1c2cccc3c([N+](=O)[O-])ccc(c23)C(=O)N1CCc1ccccn1 | 0% | -7% | 5.2µM* | 13µM* | 5% | -6%
COc1cc2c(cc1OC)[C@@H](c1ccccc1)CN(C)CC2 | x | x | 15µM* | -21% | x | x
COCCCNC(=O)COc1ccc(Br)cc1Cl | 3% | -7% | -2% | -5% | 2% | -12%
CSC[C@H]1CN(Cc2cccnc2)C(=O)[C@@H]1CC(=O)Nc1ccc(Br)cc1 | x | x | u | -29% | x | -5%
O=C(CCN1CCOCC1)N/N=C/c1cc(Br)cc(Br)c1O | 2% | 18% | 18µM* | 6.5µM* | 2% | -11%
O=C(Nc1nnc(S(=O)(=O)N2CCCCC2)s1)c1ccc(F)cc1 | -11% | 7% | -17% | -10% | 12% | x
SMILES | KAT2A inh | VDR inhibitor | TDP1 cell noCPT | TDP1 cell CPT | TDP1 inh | PLK1 PBD block
CC[C@H](C)[C@H](NC(=O)[C@H](CCCN=C(N)N)NC(=O)[C@H](CCCN=C(N)N)NC(=O)[C@H](CC(C)C)NC(=O)[C@H](Cc1ccccc1)NC(=O)CNC(=O)CN)C(=O)N[C@@H](CCCN=C(N)N)C(=O)N1CCC[C@H]1C(=O)N[C@@H](CCCCN)C(=O)N[C@@H](CC(C)C)C(=O)N[C@@H](CCCCN)C(=O)O | 13% | 2% | -8%[4.12 µM] | 2%[4.12 µM] | 10% | x
CCC(CC)C(=O)Oc1c(Sc2ccccc2[N+](=O)[O-])c(C)nn1C(C)(C)C | -9% | 9% | u | u | 3% | -4%
Cc1ccc(Cn2c(=N)c(C(=O)NCc3ccco3)cc3c(=O)n4ccccc4nc32)cc1 | -8% | 5% | 11µM* | 11µM* | 2% | -20%
CCN1CCN(C(=O)/C=C/c2ccc(C)cc2)CC1 | -29% | 20% | 16% | -8% | 1% | -12%
CC(=O)Nc1c(I)cc(I)c(C(=O)O)c1I | 7% | 0% | -11% | -15% | 12%[56.1 µM] | x
O=[N+]([O-])c1cc(Cl)cc(/C=N/Nc2nc3ccccc3s2)c1O | 24% | -20% | 0.92µM* | 0.33µM* | 5% | 27µM*
c1ccc2c(CCNc3ncnc4nc[nH]c34)cccc2c1 | -3% | 9% | 18µM* | 23µM* | 3% | -12%
CCc1nc2ccc(C(=O)NCCCn3ccnc3)cn2c1N(C)CCCc1ccccc1 | x | x | u | 18µM* | x | -10%
O=[N+]([O-])c1ccc(Nc2ccc(F)cc2)nc1 | -9% | -17% | u | u | -3% | -8%
CC(C)Oc1ccc(CNC(=O)C2CCCCN2S(=O)(=O)c2ccc(F)cc2)cc1 (centres undefined) | -1% | 9% | -28% | -37% | 5% | x
CCOC(=O)c1nnc(-c2ccccc2)nc1Sc1c(Cl)cccc1Cl | -13% | -9% | 16µM* | 21µM* | 8% | -21%
S=C1NC2(CCCCC2)NN1c1ccccc1 | 18µM* | -5% | u | 23% | 8% | -2%
